# In PubChem BioAssay:
# Assay: small-molecule binders of probe aNOTCH2, primary screen, biochemical, small-molecule microarray, 635/667 nm fluorescence (AID 1121);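 note: score merges feature fluorescence read at 667 nm with its signal to noise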
# Conditions: higher = more signal
row,SMILES,composite z-score
1,CCOC(=O)C[C@H]1[C@H](OC(=O)c2ccccc2-c2ccccc2)[C@@H](NC(=O)c2ccc(-c3ccccc3)cc2)c2cc(OCCCO)ccc2N1C(=O)c1ccc2ccccc2n1,-0.0441
2,C=CCC(OC(C)=O)[C@@H]1[C@@H](N(Cc2ccc(-c3ccccc3)cc2)C(=O)Cc2ccc(F)cc2)c2cc(OCCCO)ccc2N1C(=O)Cc1ccc(OC)cc1 (some centres undefined),-0.141
3,O=C(NCC(F)(F)F)[C@@H]1c2ccccc2C(=O)N(Cc2ccc(OC(F)(F)F)cc2)[C@H]1c1ccc(CO)cc1,-0.14
4,COC(=O)CCCCCCC(=O)Nc1ccc(NC(=O)CCCC[P+](c2ccccc2)(c2ccccc2)c2ccccc2)cc1,-0.134
5,CCCCCCc1nc(C2CC2)cc2c1[Si](C(C)C)(C(C)C)OC2,-0.176
6,O=C1O[C@H](c2ccccc2)[C@H](c2ccccc2)N2[C@H]1[C@@H](C(=O)Nc1nc3ccccc3s1)[C@]1(C(=O)Nc3ccccc31)[C@H]2c1ccc(OCCO)cc1,-0.0895
7,C=C(/C(=C/C[C@H](OC(=O)c1ccncc1)c1ccc(CO)o1)c1cc(C(=O)OC)ccc1OC)C(C)C,-0.116
8,CN(C)C(=O)[C@@]1(CCS(=O)(=O)c2ccccc2)N=C(c2ccc(OCCCO)cc2)O[C@H]1c1ccccc1,-0.115
9,O=C1OCCC/C=C\[C@H]2OC34C=CCN(CCN5CCOCC5)C(=O)[C@H]3N(CCCCCCO)C(=O)[C@@H]4C12 (some centres undefined),-0.144
10,O=C1C2C=CC(C(O)c3ccc(Br)cc3)N(Nc3ccccc3F)C2C(=O)N1c1ccccc1 (centres undefined),-0.126
11,CCCCC(=C=CC[C@@H](O)c1ccccc1OCCO)C[C@@H](O)COCc1ccccc1,-0.148
12,O=C1O[C@@H](c2ccccc2)[C@@H](c2ccccc2)N2[C@@H](c3ccc(O)cc3)[C@]3(C(=O)Nc4ccc(C#CC5=CCCCC5)cc43)[C@@H](C(=O)NC[C@H](O)c3ccccc3)[C@H]12,0.0556
13,NC(=O)NCC#Cc1ccc2c(c1)[C@]1(C(=O)N2)[C@H](C(=O)NC[C@H](O)c2ccccc2)[C@H]2C(=O)O[C@H](c3ccccc3)[C@H](c3ccccc3)N2[C@@H]1c1ccc(OCCO)cc1,-0.0449
14,CC(C)N1CC=CC23O[C@@H]4C=CCOC(=O)[C@@H]4[C@H]2C(=O)N(CCCO)[C@@H]3C1=O (some centres undefined),-0.118
15,N#Cc1ccc(C(O)C2C=CC3C(=O)N(c4ccccc4)C(=O)C3N2Nc2ccccc2)cc1 (centres undefined),0.0675
16,CCCCN1CC=CC23O[C@@H]4/C=C\CCC(C)OC(=O)C4[C@H]2C(=O)N(C(CO)C(C)C)[C@@H]3C1=O (some centres undefined),-0.12
17,C=CCN1Cc2ccccc2[C@H]2OC(c3ccc(OCCCO)cc3)=N[C@@]2(CC=C)C1=O,0.007
18,CC(CO)N1C(=O)[C@@H]2[C@H]3C(=O)OCC=C[C@H]3OC23C=CCN(CCN2CCOCC2)C(=O)[C@@H]13 (some centres undefined),-0.117
19,CCCCCCc1nc(-c2cc(C)c(OC)c(C)c2)c(C)c2c1[Si](C(C)C)(C(C)C)OC2,-0.209
20,C=C(COC)/C(=C/C[C@H](OC(=O)c1ccncc1)c1ccccc1OCCO)c1cnc2ccccc2c1,-0.102
21,CO[C@H]1O[C@H](CO)[C@@H](OC(=O)Nc2ccc3c(c2)OCO3)[C@H](OC(=O)c2cc3ccccc3[nH]2)[C@H]1OC(=O)c1cc2ccccc2[nH]1,-0.0875
22,O=C1N(Cc2ccccc2)c2ccccc2[C@@H]2OC(c3ccc(OCCCO)cc3)=N[C@]12Cc1ccccc1,-0.0146
23,CCOC(=O)c1ccc(NC(=O)O[C@H]2[C@H](OC(=O)Nc3ccc4c(c3)OCO4)[C@@H](OC(=O)Nc3ccc4c(c3)OCO4)[C@@H](OC)O[C@@H]2CO)cc1,-0.0226
24,C=CCC(OC(C)=O)[C@@H]1[C@@H](N(Cc2cccc3ccccc23)C(=O)Cc2ccc(OC)cc2)c2cc(OCCCO)ccc2N1C(=O)c1ccc2ccccc2n1 (some centres undefined),-0.0515
25,COCCCNC(=O)[C@@]1(Cc2ccccc2CN=[N+]=[N-])N=C(c2ccc(OCCCO)cc2)O[C@H]1c1ccccc1,-0.0006
26,COC(=O)[C@@]1(Cc2ccccc2)[C@H]2c3cc(C(=O)N(C)C)n(CCc4ccc(O)c(OC)c4)c3C[C@H]2CN1C(=O)c1ccccc1,0.401
27,CN1C(=O)C2C=CC(C(O)COCc3ccccc3)N(N(c3ccccc3)c3ccccc3)C2C1=O (centres undefined),-0.0173
28,CC(c1ccccc1)C(O)C1C=CC2C(=O)N(c3ccccc3)C(=O)C2N1Nc1ccc([N+](=O)[O-])cc1 (centres undefined),-0.0211
29,[N-]=[N+]=NCc1ccccc1[C@H]1OC(c2ccc(OCCCO)cc2)=N[C@@]1(CCS(=O)(=O)c1ccccc1)C(=O)N1CCCCC1,0.0562
